Measured values reported in ChEMBL document CHEMBL1961873, “Compounds: GSK PKIS; Assays: Nanosyn kinase panel” (2012).
Several values for one entry are separate records, joined by “and”; a condition that tells them apart may be missing. Equal values may be shown once.

Tests used:
[1] = target: T1, Serine/threonine-protein kinase D2 (Homo sapiens) (UniProt Q9BZL6); conditions: at 1 µM;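 note: mean value of PRKD2 inhibition, from the GSK PKIS screening panel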
T1 sequence (whole entry): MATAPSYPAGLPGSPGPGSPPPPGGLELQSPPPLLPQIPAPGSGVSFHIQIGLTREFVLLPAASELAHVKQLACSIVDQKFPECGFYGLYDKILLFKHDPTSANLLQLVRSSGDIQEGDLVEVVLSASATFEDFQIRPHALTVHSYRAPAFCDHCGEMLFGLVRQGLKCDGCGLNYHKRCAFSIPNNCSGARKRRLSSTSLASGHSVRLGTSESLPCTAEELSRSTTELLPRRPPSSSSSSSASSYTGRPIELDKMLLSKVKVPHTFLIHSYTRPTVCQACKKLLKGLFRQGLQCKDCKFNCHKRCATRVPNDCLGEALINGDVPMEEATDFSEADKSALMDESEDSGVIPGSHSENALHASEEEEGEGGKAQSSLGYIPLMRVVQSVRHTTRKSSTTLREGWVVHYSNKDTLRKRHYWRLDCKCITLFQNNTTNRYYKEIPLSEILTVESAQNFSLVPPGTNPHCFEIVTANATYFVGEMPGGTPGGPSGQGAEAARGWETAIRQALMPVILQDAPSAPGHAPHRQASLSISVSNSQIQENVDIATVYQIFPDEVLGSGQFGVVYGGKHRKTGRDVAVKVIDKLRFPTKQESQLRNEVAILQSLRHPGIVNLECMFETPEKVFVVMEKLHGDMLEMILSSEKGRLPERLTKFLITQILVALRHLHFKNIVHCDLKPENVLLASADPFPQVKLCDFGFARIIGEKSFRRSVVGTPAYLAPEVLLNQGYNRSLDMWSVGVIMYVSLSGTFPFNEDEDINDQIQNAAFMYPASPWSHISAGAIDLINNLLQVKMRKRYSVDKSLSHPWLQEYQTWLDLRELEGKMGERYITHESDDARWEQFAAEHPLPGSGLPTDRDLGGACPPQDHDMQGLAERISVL

[2] = target: T2, Serine/threonine-protein kinase D3 (Homo sapiens) (UniProt O94806); conditions: at 0.1 µM
T2 sequence (whole entry): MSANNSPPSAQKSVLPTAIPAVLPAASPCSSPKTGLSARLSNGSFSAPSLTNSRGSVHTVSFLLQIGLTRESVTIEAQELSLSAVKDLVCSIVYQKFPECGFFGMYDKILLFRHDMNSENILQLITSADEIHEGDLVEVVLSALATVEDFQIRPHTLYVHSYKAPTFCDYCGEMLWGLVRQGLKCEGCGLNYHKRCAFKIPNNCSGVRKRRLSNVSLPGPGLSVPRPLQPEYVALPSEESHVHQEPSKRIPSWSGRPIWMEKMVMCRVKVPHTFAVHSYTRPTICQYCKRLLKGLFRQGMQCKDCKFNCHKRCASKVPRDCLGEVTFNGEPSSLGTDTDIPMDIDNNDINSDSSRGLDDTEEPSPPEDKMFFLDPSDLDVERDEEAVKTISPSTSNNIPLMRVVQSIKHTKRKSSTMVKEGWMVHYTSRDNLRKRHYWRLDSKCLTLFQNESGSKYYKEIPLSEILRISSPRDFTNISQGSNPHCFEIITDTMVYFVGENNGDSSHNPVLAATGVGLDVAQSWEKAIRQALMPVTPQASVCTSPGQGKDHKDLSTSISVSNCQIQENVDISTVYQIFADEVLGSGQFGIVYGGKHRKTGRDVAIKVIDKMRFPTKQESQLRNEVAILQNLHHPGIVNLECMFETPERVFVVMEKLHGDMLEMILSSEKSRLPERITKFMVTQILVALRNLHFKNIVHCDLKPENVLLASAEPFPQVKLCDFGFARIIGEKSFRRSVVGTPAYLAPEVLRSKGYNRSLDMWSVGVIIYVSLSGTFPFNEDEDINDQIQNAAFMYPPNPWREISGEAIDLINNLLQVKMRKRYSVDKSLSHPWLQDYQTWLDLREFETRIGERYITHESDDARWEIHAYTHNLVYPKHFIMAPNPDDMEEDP

[3] = target: T2, Serine/threonine-protein kinase D3 (Homo sapiens); conditions: at 1 µM
[4] = target: T3, cGMP-dependent protein kinase 1 (Homo sapiens) (UniProt Q13976); conditions: at 0.1 µM
T3 sequence (whole entry): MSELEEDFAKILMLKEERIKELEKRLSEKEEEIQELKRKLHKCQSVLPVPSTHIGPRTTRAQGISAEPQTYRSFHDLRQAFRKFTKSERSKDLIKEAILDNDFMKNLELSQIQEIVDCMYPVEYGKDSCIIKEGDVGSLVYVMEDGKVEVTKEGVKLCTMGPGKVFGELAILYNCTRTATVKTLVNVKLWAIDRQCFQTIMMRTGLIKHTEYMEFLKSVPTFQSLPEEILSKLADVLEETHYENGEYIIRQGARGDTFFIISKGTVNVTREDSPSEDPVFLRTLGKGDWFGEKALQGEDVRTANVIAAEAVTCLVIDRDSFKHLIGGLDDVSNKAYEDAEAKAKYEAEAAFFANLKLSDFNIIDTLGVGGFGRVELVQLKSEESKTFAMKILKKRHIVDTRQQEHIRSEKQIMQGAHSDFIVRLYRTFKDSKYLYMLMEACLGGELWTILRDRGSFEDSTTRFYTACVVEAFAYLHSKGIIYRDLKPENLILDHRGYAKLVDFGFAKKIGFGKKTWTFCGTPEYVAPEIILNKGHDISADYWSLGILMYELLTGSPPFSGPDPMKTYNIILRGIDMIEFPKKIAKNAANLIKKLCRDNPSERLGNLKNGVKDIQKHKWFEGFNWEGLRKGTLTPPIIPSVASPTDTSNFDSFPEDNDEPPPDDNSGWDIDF

[5] = target: T3, cGMP-dependent protein kinase 1 (Homo sapiens); conditions: at 1 µM
[6] = target: T4, cGMP-dependent protein kinase 2 (Homo sapiens) (UniProt Q13237); conditions: at 0.1 µM
T4 sequence (whole entry): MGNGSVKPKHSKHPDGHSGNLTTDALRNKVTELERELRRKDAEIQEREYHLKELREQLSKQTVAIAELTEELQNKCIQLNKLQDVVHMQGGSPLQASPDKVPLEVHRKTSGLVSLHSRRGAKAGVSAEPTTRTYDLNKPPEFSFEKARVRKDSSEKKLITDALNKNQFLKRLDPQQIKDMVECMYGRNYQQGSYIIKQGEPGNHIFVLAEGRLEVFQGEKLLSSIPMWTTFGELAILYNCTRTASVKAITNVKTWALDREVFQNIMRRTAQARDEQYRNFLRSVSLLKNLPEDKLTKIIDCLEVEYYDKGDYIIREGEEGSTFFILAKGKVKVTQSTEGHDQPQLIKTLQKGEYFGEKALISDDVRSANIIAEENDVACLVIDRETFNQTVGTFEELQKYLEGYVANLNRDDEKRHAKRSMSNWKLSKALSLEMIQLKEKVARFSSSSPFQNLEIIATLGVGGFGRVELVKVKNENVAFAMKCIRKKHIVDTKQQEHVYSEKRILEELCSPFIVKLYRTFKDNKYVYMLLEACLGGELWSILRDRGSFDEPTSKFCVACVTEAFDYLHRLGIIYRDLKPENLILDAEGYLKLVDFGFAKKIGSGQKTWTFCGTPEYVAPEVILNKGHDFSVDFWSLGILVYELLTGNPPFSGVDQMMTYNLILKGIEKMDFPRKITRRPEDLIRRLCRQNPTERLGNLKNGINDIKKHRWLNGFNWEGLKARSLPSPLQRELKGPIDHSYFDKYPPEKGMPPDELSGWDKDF

[7] = target: T4, cGMP-dependent protein kinase 2 (Homo sapiens); conditions: at 1 µM
[8] = target: T5, cAMP-dependent protein kinase catalytic subunit PRKX (Homo sapiens) (UniProt P51817); conditions: at 0.1 µM
T5 sequence (whole entry): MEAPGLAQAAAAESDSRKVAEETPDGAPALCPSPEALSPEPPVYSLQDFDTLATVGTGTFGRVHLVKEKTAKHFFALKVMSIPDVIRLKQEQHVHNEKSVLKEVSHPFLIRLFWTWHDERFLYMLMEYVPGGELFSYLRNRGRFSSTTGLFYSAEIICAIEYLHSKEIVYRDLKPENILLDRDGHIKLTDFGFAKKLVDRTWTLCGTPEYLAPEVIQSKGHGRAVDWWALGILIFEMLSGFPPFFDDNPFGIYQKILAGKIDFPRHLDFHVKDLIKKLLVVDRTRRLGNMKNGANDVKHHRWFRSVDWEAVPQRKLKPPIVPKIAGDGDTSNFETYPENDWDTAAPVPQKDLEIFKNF

[9] = target: T5, cAMP-dependent protein kinase catalytic subunit PRKX (Homo sapiens); conditions: at 1 µM
[10] = target: Rho-associated protein kinase 1 (Homo sapiens) (UniProt Q13464); conditions: at 0.1 µM;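 note: values are mean percent inhibition of ROCK1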
Rho-associated protein kinase 1 (Homo sapiens), sequence (Q13464 2-1354 limits assumed): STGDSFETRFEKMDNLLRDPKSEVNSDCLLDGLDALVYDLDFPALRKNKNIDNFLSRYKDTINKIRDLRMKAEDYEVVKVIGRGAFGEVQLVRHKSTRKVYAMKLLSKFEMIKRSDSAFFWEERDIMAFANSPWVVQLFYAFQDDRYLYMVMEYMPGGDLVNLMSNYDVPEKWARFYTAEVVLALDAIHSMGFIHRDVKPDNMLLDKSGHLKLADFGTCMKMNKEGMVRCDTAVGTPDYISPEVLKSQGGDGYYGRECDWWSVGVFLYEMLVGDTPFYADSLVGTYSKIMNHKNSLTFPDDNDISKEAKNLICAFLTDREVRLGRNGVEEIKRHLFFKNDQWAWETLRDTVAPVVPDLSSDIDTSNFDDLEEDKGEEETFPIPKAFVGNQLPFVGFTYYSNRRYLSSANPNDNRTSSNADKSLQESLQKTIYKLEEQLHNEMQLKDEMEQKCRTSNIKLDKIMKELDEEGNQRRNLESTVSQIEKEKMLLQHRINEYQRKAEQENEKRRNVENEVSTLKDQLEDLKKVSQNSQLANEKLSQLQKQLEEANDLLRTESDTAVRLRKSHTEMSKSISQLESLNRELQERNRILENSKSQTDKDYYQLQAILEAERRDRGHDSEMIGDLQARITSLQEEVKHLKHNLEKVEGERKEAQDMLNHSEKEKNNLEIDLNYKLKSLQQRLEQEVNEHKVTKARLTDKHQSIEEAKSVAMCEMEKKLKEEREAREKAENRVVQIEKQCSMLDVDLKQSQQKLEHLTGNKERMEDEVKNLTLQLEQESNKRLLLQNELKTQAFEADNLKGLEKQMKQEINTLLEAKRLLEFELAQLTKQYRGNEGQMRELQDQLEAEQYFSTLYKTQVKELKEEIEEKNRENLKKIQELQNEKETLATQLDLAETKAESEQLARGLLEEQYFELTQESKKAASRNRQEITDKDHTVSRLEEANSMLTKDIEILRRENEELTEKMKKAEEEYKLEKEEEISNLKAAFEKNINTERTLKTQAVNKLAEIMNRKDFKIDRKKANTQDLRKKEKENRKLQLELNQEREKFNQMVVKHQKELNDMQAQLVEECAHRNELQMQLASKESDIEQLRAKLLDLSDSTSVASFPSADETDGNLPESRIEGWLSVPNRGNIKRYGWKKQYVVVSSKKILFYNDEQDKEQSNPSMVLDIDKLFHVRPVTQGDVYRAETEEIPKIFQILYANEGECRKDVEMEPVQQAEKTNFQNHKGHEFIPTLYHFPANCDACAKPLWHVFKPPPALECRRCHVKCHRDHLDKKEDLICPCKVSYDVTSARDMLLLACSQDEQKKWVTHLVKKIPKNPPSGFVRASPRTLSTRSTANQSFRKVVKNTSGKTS

Compound | inhibition [1] | inhibition [2] | inhibition [3] | inhibition [4] | inhibition [5] | inhibition [6] | inhibition [7] | inhibition [8] | inhibition [9] | inhibition [10]
CNC(=O)c1cncc(/C=C/c2ccccc2C)c1 | 3.79% | 3.31% | 4.34% | 4.05% | 5.68% | 2.97% | 5.05% | 3.99% | 6.15% | 1.2%
NS(=O)(=O)c1cccc(N/C=C2\C(=O)Nc3ccccc32)c1 | 11% | 5% | 9.04% | 3.34% | 4.68% | 1.91% | 7.34% | 1.79% | 2.25% | 1.58%
NC(=O)c1ccc2c(-c3ccnc(NCCCO)n3)c(-c3ccc(F)cc3)nn2c1 | 32.7% | 7.38% | 28.4% | 3.77% | 5.16% | 1.84% | 3.89% | 1.77% | 1.05% | 1.85%
CCS(=O)(=O)c1ccc(OC)c(Nc2ncc(-c3cccc(C(C)=O)c3)o2)c1 | 1% | 2.85% | 1.31% | 1.67% | 2.08% | -0.65% | 2.63% | 1.59% | 3.12% | 0.01%
CCCNc1cccc(-n2ncc3c(N/N=C/c4ccncc4)ncnc32)c1 | 1.21% | 0.66% | 0.02% | 0.73% | 2.57% | 2.7% | 4.72% | 2.18% | 4.42% | 2.35%
Nc1nonc1-c1nc2cnccc2n1C1CC1 | 18.3% and 17.4% | 5.14% and 1.26% | 21.9% and 19.9% | 13.6% and 15.4% | 50.7% and 56.1% | 36.7% and 40.2% | 65.8% and 69.3% | 3.44% and 4.71% | 23.7% and 26.4% | 43.6% and 46.2%
COC(=O)Nc1nc2cc(Oc3ccc(NC(=O)Nc4ccccc4)cc3)ccc2[nH]1 | 2.45% | 2.48% | 2.79% | 0.72% | 2.97% | 1.5% | 1.55% | 2.09% | 3.93% | 2.24%
Cc1cc(O)cc(C)c1/C=C/c1cncc(C(N)=O)c1 | 2.16% | 3.14% | 2.74% | 2.79% | 5.83% | 0.33% | 3.49% | 1.71% | 3.29% | 2.2%
N#Cc1ccc2c(-c3ccnc(NC4CC4)n3)c(-c3ccc(F)cc3)nn2c1 | 44.2% | 6.5% | 41.7% | 1.2% | -0.35% | 0.69% | -1.36% | 1.65% | 0.23% | 0.62%
OCCCNc1nccc(-c2c(-c3ccc(F)cc3)nn3cc(C(F)(F)F)ccc23)n1 | 16.9% | 4.73% | 33.9% | 1.52% | 4.78% | 2.03% | 3.96% | 0.4% | -0.76% | 0.15%
Nc1nccc(-c2c(-c3ccc(F)cc3)ncn2C2CCNCC2)n1 | 29.1% and 38.3% | -2.12% and 2.32% | 17.6% and 25.6% | -1.2% and -1.11% | -1.21% and 1.73% | -2.2% and 1.13% | 3.3% and 1.57% | -1.45% and 1.45% | -1.91% and 2.45% | -0.99% and 1.19%
Nc1ncnc2occ(-c3ccc(NC(=O)Nc4cc(C(F)(F)F)ccc4F)cc3)c12 | 1.3% and 0.14% | 2.15% and -1.96% | 1.95% and -2.28% | 2.47% and 0.31% | 1.42% and 0.75% | 1.4% and 0.27% | 2.16% and 1.02% | 0.81% and 0.1% | -1.13% and -0.05% | 1.07% and 0.31%
N#Cc1cccc(Nc2ncc(-c3ccccc3)o2)c1 | 2.25% | 1.91% | 1.02% | -0.54% | 3.32% | 0.03% | 1.45% | 1.09% | 2.62% | 0.04%
O=C(O[C@H]1CN[C@H](C#Cc2cc3ncnc(Nc4ccc(OCc5cccc(F)c5)c(Cl)c4)c3s2)C1)N1CCOCC1 | 6.01% | 6.55% | 6.45% | 3.08% | 7.14% | 3.07% | 4.91% | 3.17% | 6.34% | 0.81%
FC(F)(F)CNc1nccc(-c2cnn3ncccc23)n1 | 2.13% | 2.29% | 3.81% | 1.02% | 1.12% | 2.48% | 2.8% | 1.1% | 0.78% | -0.46%
Cc1ccc(-c2cc3c(NC(=O)C4CC4)ncnc3o2)cc1 | 6.17% | 5.27% | 7.32% | 3.82% | 5.54% | 1.95% | 4.28% | 1.05% | 0.33% | 1.09%
